# Experimental data reported in the supplement of paper PMC8728848.
# Only a selection was taken, and the strongest signals are over-represented in it overall.
# Columns and labels:
# Assay in all cases: glycan array binding signal (z-score within array); higher = stronger binding
# Conditions in all cases: glycan notation: IUPAC condensed, linker removed
# Fuc(a1-2)Gal(b1-3)GalNAc = target: Fuc(a1-2)Gal(b1-3)GalNAc
# In short: (§1)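 Negative Z-scores can be read as non-binding. The Z-score is calculated within each array and then averaged across arrays of one protein sequence at different concentrations or buffers and across linkers. Arrays, 3228 in all, were curated from the Consortium for Functional Glycomics database and kept only where the protein sequence was available.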
# [1] = target: Fuc(a1-2)Gal(b1-3)GalNAc(a1-3)[Fuc(a1-2)]Gal(b1-4)Glc
# In short: as §1
# [2] = target: Fuc(a1-2)Gal(b1-3)GalNAc(a1-3)[Fuc(a1-2)]Gal(b1-4)GlcNAc
# In short: as §1
# [3] = target: Fuc(a1-2)Gal(b1-3)[Fuc(a1-4)]GlcNAc(b1-3)[Fuc(a1-3)[Gal(b1-4)]GlcNAc(b1-6)]Gal(b1-4)Glc
# In short: as §1
# [4] = target: Fuc(a1-2)Gal(b1-4)GlcNAc(b1-3)GalNAc
# In short: as §1
# [5] = target: Fuc(a1-2)Gal(b1-4)GlcNAc6S
# In short: as §1
# [6] = target: Fuc(a1-2)Gal(b1-4)[Fuc(a1-3)]GlcNAc(b1-3)Gal(b1-4)[Fuc(a1-3)]GlcNAc
# In short: as §1
# [7] = target: Fuc(a1-2)[Gal(a1-3)]Gal(b1-4)Glc
# In short: as §1
# [8] = target: Fuc(a1-2)[Gal(a1-4)]Gal(b1-4)GlcNAc
# In short: as §1
# [9] = target: Fuc(a1-2)[GalNAc(b1-3)]Gal
# In short: as §1
# [10] = target: Fuc(a1-3)[Gal(b1-4)]GlcNAc(b1-3)GalNAc
# In short: as §1
# [11] = target: Fuc(a1-3)[Gal(b1-4)]GlcNAc(b1-6)[Gal(b1-3)GlcNAc(b1-3)]Gal(b1-4)Glc
# In short: as §1
# [12] = target: Fuc(a1-3)[GalNAc(b1-4)]GlcNAc
# In short: as §1
# [13] = target: Gal(a1-4)Gal(b1-3)GlcNAc(b1-2)Man(a1-3)[Gal(a1-4)Gal(b1-3)GlcNAc(b1-2)Man(a1-6)]Man(b1-4)GlcNAc(b1-4)GlcNAc
# In short: as §1
# [14] = target: Gal(b1-3)Gal(b1-4)GlcNAc(b1-2)Man(a1-3)[Gal(b1-3)Gal(b1-4)GlcNAc(b1-2)Man(a1-6)]Man(b1-4)GlcNAc(b1-4)GlcNAc
# In short: as §1
# [15] = target: Gal(b1-3)GlcNAc(b1-2)Man(a1-3)[Gal(b1-3)GlcNAc(b1-2)Man(a1-6)]Man(b1-4)GlcNAc(b1-4)GlcNAc
# In short: as §1
# [16] = target: Gal(b1-4)GlcNAc(b1-2)Man(a1-3)[Gal(b1-4)GlcNAc(b1-2)][GlcNAc(b1-4)]Man(b1-4)GlcNAc(b1-4)GlcNAc
# In short: as §1
# [17] = target: Gal(b1-4)GlcNAc(b1-2)Man(a1-3)[GlcNAc(b1-2)Man(a1-6)]Man(b1-4)GlcNAc(b1-4)GlcNAc
# In short: as §1
# [18] = target: Gal(b1-4)GlcNAc(b1-2)Man(a1-6)[Man(a1-3)]Man(b1-4)GlcNAc(b1-4)GlcNAc
# In short: as §1
# [19] = target: Gal(b1-4)GlcNAc(b1-2)[Gal(b1-4)GlcNAc(b1-6)]Man(a1-6)[Gal(b1-4)GlcNAc(b1-2)Man(a1-3)]Man(b1-4)GlcNAc(b1-4)[Fuc(a1-6)]GlcNAc
# In short: as §1
# [20] = target: Gal(b1-4)GlcNAc(b1-6)GalNAc
# In short: as §1
# [21] = target: Gal3S(b1-4)[Fuc(a1-3)]Glc6S
# In short: as §1
# GalNAc3S(b1-4)GlcNAc = target: GalNAc3S(b1-4)GlcNAc
# In short: as §1
# Glc(b1-4)Glc = target: Glc(b1-4)Glc
# In short: as §1
# [22] = target: GlcNAc(b1-2)Man(a1-3)[GlcNAc(b1-2)Man(a1-6)]Man(b1-4)GlcNAc(b1-4)GlcNAc
# In short: as §1
# [23] = target: GlcNAc(b1-3)[GlcNAc(b1-6)]GalNAc
# In short: as §1
# Kdn(a2-3)Gal(b1-4)Glc = target: Kdn(a2-3)Gal(b1-4)Glc
# In short: as §1
# [24] = target: Man(a1-2)Man(a1-3)[Man(a1-2)Man(a1-6)]Man(a1-6)[Man(a1-2)Man(a1-2)Man(a1-3)]Man
# In short: as §1
# [25] = target: Man(a1-2)Man(a1-6)[Man(a1-3)]Man(a1-6)[Man(a1-2)Man(a1-2)Man(a1-3)]Man
# In short: as §1
# [26] = target: Man(a1-3)[Man(a1-6)]Man(a1-6)[Man(a1-2)Man(a1-3)]Man(b1-4)GlcNAc(b1-4)GlcNAc
# In short: as §1
# [27] = target: Man(a1-3)[Man(a1-6)]Man(a1-6)[Man(a1-3)]Man(b1-4)GlcNAc(b1-4)GlcNAc
# In short: as §1
# [28] = target: Man(a1-3)[Man(a1-6)]Man(b1-4)GlcNAc(b1-4)GlcNAc
# In short: as §1
# [29] = target: Neu5Ac(a2-3)Gal(b1-3)GalNAc(b1-4)[Neu5Ac(a2-3)]Gal(b1-4)Glc
# In short: as §1
# [30] = target: Neu5Ac(a2-3)Gal(b1-4)[Fuc(a1-3)]GlcNAc(b1-3)Gal(b1-4)[Fuc(a1-3)]GlcNAc(b1-3)Gal(b1-4)[Fuc(a1-3)]GlcNAc
# In short: as §1
# Neu5Ac(a2-6)Gal = target: Neu5Ac(a2-6)Gal
# In short: as §1
# [31] = target: Neu5Ac(a2-6)Gal(b1-4)GlcNAc(b1-2)Man(a1-3)[Neu5Ac(a2-6)Gal(b1-4)GlcNAc(b1-2)Man(a1-6)]Man(b1-4)GlcNAc(b1-4)GlcNAc
# In short: as §1
# [32] = target: Neu5Ac(a2-6)Gal(b1-4)GlcNAc(b1-2)Man(a1-3)[Neu5Ac(a2-6)Gal(b1-4)GlcNAc(b1-2)Man(a1-6)]Man(b1-4)GlcNAc(b1-4)[Fuc(a1-6)]GlcNAc
# In short: as §1
# [33] = target: Neu5Ac(a2-6)Gal(b1-4)GlcNAc(b1-2)Man(a1-6)[Man(a1-3)]Man(b1-4)GlcNAc(b1-4)GlcNAc
# In short: as §1
# [34] = target: Neu5Ac(a2-6)Gal(b1-4)GlcNAc(b1-3)GalNAc
# In short: as §1
# Neu5Ac(a2-6)GalNAc = target: Neu5Ac(a2-6)GalNAc
# In short: as §1
# [35] = target: Neu5Ac(a2-6)GalNAc(b1-4)GlcNAc6S
# In short: as §1
binder,measurement,setting,value
SalT (Orysata sativa) (protein) MTLVKIGLWGGNGGSAQDISVPPKKLLGVTIYSSDAIRSIAFNYIGVDGQEYAIGPWGGGEGTSTEIKLGSSEHIKEISGTHGPVYDLADIVTYLKIVTSANNTYEAGVPNGKEFSIPLQDSGHVVGFFGRSGTLIDAIGIYVHPILEQKLISEEDLNSAVDHHHHHH,glycan array binding signal (z-score),Fuc(a1-2)Gal(b1-3)GalNAc,-0.283
same,glycan array binding signal (z-score),[1],-0.306
same,glycan array binding signal (z-score),[2],-0.31
same,glycan array binding signal (z-score),[3],-0.307
same,glycan array binding signal (z-score),[4],-0.307
same,glycan array binding signal (z-score),[5],-0.308
same,glycan array binding signal (z-score),[6],-0.308
same,glycan array binding signal (z-score),[7],-0.308
same,glycan array binding signal (z-score),[8],-0.309
same,glycan array binding signal (z-score),[9],-0.31
same,glycan array binding signal (z-score),[10],-0.301
same,glycan array binding signal (z-score),[11],-0.31
same,glycan array binding signal (z-score),[12],-0.306
same,glycan array binding signal (z-score),[13],3.59
same,glycan array binding signal (z-score),[14],3.71
same,glycan array binding signal (z-score),[15],3.69
same,glycan array binding signal (z-score),[16],0.03
same,glycan array binding signal (z-score),[17],2.65
same,glycan array binding signal (z-score),[18],4.64
same,glycan array binding signal (z-score),[19],0.799
same,glycan array binding signal (z-score),[20],-0.307
same,glycan array binding signal (z-score),[21],-0.3
same,glycan array binding signal (z-score),GalNAc3S(b1-4)GlcNAc,-0.306
same,glycan array binding signal (z-score),Glc(b1-4)Glc,-0.309
same,glycan array binding signal (z-score),[22],4.06
same,glycan array binding signal (z-score),[23],-0.309
same,glycan array binding signal (z-score),Kdn(a2-3)Gal(b1-4)Glc,-0.306
same,glycan array binding signal (z-score),[24],-0.304
same,glycan array binding signal (z-score),[25],-0.282
same,glycan array binding signal (z-score),[26],5.46
same,glycan array binding signal (z-score),[27],3.62
same,glycan array binding signal (z-score),[28],4.94
same,glycan array binding signal (z-score),[29],-0.304
same,glycan array binding signal (z-score),[30],-0.305
same,glycan array binding signal (z-score),Neu5Ac(a2-6)Gal,-0.305
same,glycan array binding signal (z-score),[31],2.81
same,glycan array binding signal (z-score),[32],0.435
same,glycan array binding signal (z-score),[33],4.96
same,glycan array binding signal (z-score),[34],-0.296
same,glycan array binding signal (z-score),Neu5Ac(a2-6)GalNAc,-0.307
same,glycan array binding signal (z-score),[35],-0.303
